# Measured values published in PubChem BioAssay AID588591 (National Center for Advancing Translational Sciences (NCATS), 2011).
# In all, about 390,000 compounds went through this assay and about 4,700 (1.2%) were called active. Inconclusive results (about 4%) are left out. Many of the other results were omitted from the sample, so actives are more common in it than they were. Values without a mark were called inactive. Calls follow the shape of the dose curve; as a rule, active = well fitted inhibition curve with a large enough effect; inconclusive = small, poorly fitted or top-dose-only effect, or another doubt; inactive = no such curve, though single readings can be large or run the other way.
# Target: DNA polymerase eta (Homo sapiens) (UniProt Q9Y253)
# Sequence (Q9Y253 whole entry, looked up): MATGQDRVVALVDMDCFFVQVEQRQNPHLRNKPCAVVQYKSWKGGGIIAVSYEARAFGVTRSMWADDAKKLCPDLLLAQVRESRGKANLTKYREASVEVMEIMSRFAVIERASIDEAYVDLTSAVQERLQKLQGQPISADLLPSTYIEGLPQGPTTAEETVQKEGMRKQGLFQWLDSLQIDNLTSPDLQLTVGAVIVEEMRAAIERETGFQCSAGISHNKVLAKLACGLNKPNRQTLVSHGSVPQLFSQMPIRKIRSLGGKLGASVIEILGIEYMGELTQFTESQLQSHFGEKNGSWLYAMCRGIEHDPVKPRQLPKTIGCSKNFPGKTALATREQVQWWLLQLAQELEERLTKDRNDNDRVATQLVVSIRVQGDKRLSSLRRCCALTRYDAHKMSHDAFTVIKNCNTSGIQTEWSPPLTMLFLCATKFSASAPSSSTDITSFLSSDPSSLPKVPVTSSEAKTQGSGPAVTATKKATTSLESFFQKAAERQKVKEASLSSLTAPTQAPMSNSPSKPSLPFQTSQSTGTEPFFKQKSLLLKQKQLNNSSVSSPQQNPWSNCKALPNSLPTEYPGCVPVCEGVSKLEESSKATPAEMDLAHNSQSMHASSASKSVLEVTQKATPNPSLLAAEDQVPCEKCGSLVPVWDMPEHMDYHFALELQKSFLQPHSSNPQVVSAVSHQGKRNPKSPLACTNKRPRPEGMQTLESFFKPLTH
# Assay: qHTS for Inhibitors of Polymerase Eta
# Settings: recombinant Pol eta, fluorescent DNA replication assay; series mostly up to 114 µM; activity change, negative = inhibition: at the top concentration
# In short: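 Pol eta at 10 nM preincubated with compounds 15 min at room temperature; reaction started with fluorescent substrate (50 nM final) and read kinetically at 0 and 10 min.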
# % is scaled to controls: 0 for no effect and ±100 for the full control effect; potency is read from the fitted curve at half-maximal effect.
Compound,"activity change, negative = inhibition",Potency
CCOc1ccc(NC(=O)c2cc3c(=O)n(Cc4cccs4)ccc3nc2C)cc1,1.5%,–
Cc1ccccc1NC(=O)c1ccc(COc2ccc3c(C)cc(=O)oc3c2)cc1,20.7%,–
O=C(O)CCn1cc(/C=C/C(=O)c2ccc(Cl)cc2)c(-c2cccc(Br)c2)n1,–,56.2 µM (active)
Cc1ccc2nc(CNC(=O)c3ccccc3)[nH]c2c1,-13.4%,–
CCc1nnc(NC(=O)CSc2nnc(COc3ccc(C#N)cc3)n2-c2ccccc2)s1,-0.262%,–
COc1ccc(Nc2ncc(C(=O)Nc3cc(C)ccc3OC)c3ccccc23)cc1,-16.5%,–
CCOc1cccc2sc(N3CCN(C(=O)C4CC4)CC3)nc12,-10.9%,–
CC(Oc1ccc(Br)cc1)C(=O)NCC(c1ccco1)N1CCCCC1 (centres undefined),-9.97%,–
CC(=O)c1ccccc1OCc1ccc(C(=O)c2ccccc2)cc1,-17.2%,–
CN(c1ccccc1)S(=O)(=O)c1ccc(Cl)c(C(=O)OCC(=O)N2CCOCC2)c1,-22.1%,–
O=C(O)c1ccc(COc2c(F)c(F)cc(F)c2F)o1,–,44.7 µM (active)
CCCN(CCC)CCCNC(=O)Cn1cc2c(n1)-c1c(oc(C(=O)N3CCCC3)c1C)CC2,-14.2%,–
O=[N+]([O-])c1cc(Cl)cc(/C=N/NC(=S)Nc2cc(S(=O)(=O)N3CCOCC3)ccc2Cl)c1O,–,50.1 µM (active)
O=C(COC(=O)c1ccccc1C(=O)N1CCN(c2ccccc2)CC1)NCc1ccccc1,-14.8%,–
CCC(C)OC(=O)C(C)Oc1ccc(-c2ccccc2)cc1 (centres undefined),-10.5%,–
CCCOc1cccc(C(=O)Nc2cccc(NC(=O)c3ccc(C(C)(C)C)cc3)c2)c1,-20.1%,–
COc1ccc(-c2c(C)c3ccc(O)c(CN4CCN(C)CC4)c3oc2=O)cc1OC,-6.8%,–
CCS(=O)(=O)C1=NSC2=NC(=O)/C(=C\c3ccc(OS(=O)(=O)c4ccccc4)cc3)C(=N)N21,–,20 µM (active)
CN(Cc1ccccc1)C(=O)c1cn(C)c2ccc(S(=O)(=O)N3CCCCC3)cc2c1=O,-6.85%,–
COc1ccc(-c2nc3c4ccccc4n(CC(=O)Nc4ccc(C(C)=O)cc4)c(=O)n3n2)cc1,-3.59%,–
CC1CCN(C(=O)CCc2nnc3ccc(NCc4ccco4)nn23)CC1,0.0463%,–
COc1ccccc1N1CC(C(=O)Nc2nnc(SCC(=O)NCC3CCCO3)s2)CC1=O (centres undefined),-20%,–
Cc1cc(N2C(=O)c3ccc(C(=O)NCc4ccccc4)cc3C2=O)no1,3.56%,–
COc1ccc(N2CCN(C3CCCCC3NS(=O)(=O)c3ccccc3)CC2)cc1 (centres undefined),-26.2%,–
